# In ChEMBL document CHEMBL1157539, “Thousands of chemical starting points for antimalarial lead identification” (Nature, 2010):
# Legend:
# Format in all cases: functional
# Plasmodium falciparum [1] = experiment: GSK_TCMDC: Inhibition of Plasmodium falciparum 3D7 in whole red blood cells, using parasite LDH activity as an index of growth. Test compounds present at 2uM
# Plasmodium falciparum [2] = experiment: GSK_TCMDC: Inhibition of Plasmodium falciparum Dd2 in whole red blood cells, using parasite LDH activity as an index of growth. Test compounds present at 2uM
# HepG2 = experiment: GSK_TCMDC: Percent inhibition of human HepG2 cell line. Test compounds present at 10uM.
SMILES,Inhibition (Plasmodium falciparum [1]) [%],Inhibition (Plasmodium falciparum [2]) [%],Inhibition (HepG2) [%]
COc1cccc(-c2nn(C)c3sc(C(=O)Nc4cccnc4)cc23)c1,86,34,1
COc1ccc2nccc([C@@H](O)CN3CCC(NCc4ccc5c(c4)NC(=O)CO5)CC3)c2c1.Cl,99,6,1
Cc1ccc(C(C)C)cc1CON1C(=N)N=C(N)NC1(C)C.Cl,94,92,66
CC(C)c1ccc(NC(=O)c2ccc(CN3CCCN(CC4CCCCC4)CC3)cc2)cc1.O=C(O)C(F)(F)F,90,34,50
Cc1onc(-c2ccccc2)c1C(=O)Nc1nc(-c2ccccn2)nc2ccsc12,97,78,23
CC(Nc1cc(-c2ccccn2)nc(-c2ccccn2)n1)c1ccccc1 (stereo unspecified),85,98,61
CCCC(=O)c1cnc2c(OCCCc3c[nH]cn3)cccc2c1Nc1c(C)cccc1C,98,14,20
COc1ccc(-c2ccc(NC(=O)c3ccc(C#N)cc3)cc2)cc1CN(C)CCO.O=C(O)C(F)(F)F,99,44,41
O=C(NCc1ccc2c(c1)OCO2)c1nn(CCN2CCC(N3CCCC3)CC2)cc1-c1ccc(Cl)c(Cl)c1,94,17,21
CN1CCC(C(=O)N(Cc2ccc(-c3ccc(CNCCc4ccc(S(C)(=O)=O)cc4)cn3)cc2)C2Cc3ccccc3C2)CC1.O=C(O)C(F)(F)F,98,49,21
Cc1ccc(C2CCN(CCCCNC(=O)c3ccc(-c4ccc(C(F)(F)F)cc4)cc3)CC2)c(O)c1,100,49,92
CNC(=O)c1cnc(Nc2ccc(N3CCN(C)CC3)cc2)nc1Nc1cccc(OC(C)C)c1.O=C(O)C(F)(F)F,100,100,16
Nc1nccc2ccc(OC3CCCCC3)cc12.O=CO,98,41,24
NC(=O)c1cccc(C(=O)Nc2cccc(-c3ccc(-c4nc5cc(C(F)(F)F)ccc5[nH]4)cc3)c2)c1,100,78,83
COc1ccc(Nc2nc(NC3CCN(Cc4ccccc4)CC3)cc(-c3ccncc3)n2)cc1,88,40,26
Brc1ccc(C=NNc2nc3ccccc3[nH]2)cc1,100,90,0
COc1ccc(CNCc2ccccc2)cc1-c1ccc(S(=O)(=O)NCCN2CCCC2)c(F)c1.O=C(O)C(F)(F)F,87,42,29
COc1cc2c(C3CCN(CC4CCC(NC(=O)/C=C/c5ccc(Cl)c(Cl)c5)CC4)CC3)c[nH]c2cn1 (stereo unspecified),100,100,44
Cl.c1ccc2c(Nc3ccc(OCCOCCOc4ccc(Nc5c6ccccc6nc6ccccc56)cc4)cc3)c3ccccc3nc2c1,100,97,38
CC1CC1C(=O)NC1CCN(CC2(c3ccccc3)CCCCC2)CC1 (stereo unspecified),97,95,0
Oc1ccc2ncnc(Nc3ccc(OCc4cccc(F)c4)c(Cl)c3)c2c1,100,30,24
Cc1cc(=O)c(-c2ccc(Oc3cccc(OC(F)(F)F)c3)cc2)c(C)[nH]1,97,96,13
CCCCN(CCCC)/C(=N/C(=N)Nc1ccc(Cl)cc1)NCCCCCCN/C(=N\C(=N)Nc1ccc(Cl)cc1)N(CCCC)CCCC,81,72,0
Cc1[nH]c(C)c(-c2ccc(-c3ccc(OC(F)(F)F)cc3)nc2)c(=O)c1Br,97,97,26

SMILES,Inhibition (Plasmodium falciparum [1]) [%],Inhibition (Plasmodium falciparum [2]) [%],Inhibition (HepG2) [%]
Cc1cc(-c2ccnc(Nc3cccc(C#N)c3)n2)cc(C)c1O,88,54,50
CN(C)CCNCc1cccc(-c2ccc3c(Nc4cc(O)c(Cl)cc4F)ccnc3c2)c1,99,59,6
CC(=O)Nc1cccc(CNCc2ccc(-c3cnc(N4CCCC(c5ccccc5)C4)nc3)cc2)c1.O=CO (stereo unspecified),84,22,16
O=C(/C=C/c1ccccc1)N1CCOC(CCN2CCC(c3ccccc3)CC2)(c2ccc(Cl)c(Cl)c2)C1 (stereo unspecified),89,63,4
Cn1ccnc1CNC(=O)c1ccc(-c2cccc(-c3nc4cc(C(F)(F)F)ccc4[nH]3)c2)cc1,100,80,20
Cc1cc(NC(=O)c2cccs2)ccc1OC1CCN(Cc2ccc(F)cc2)C1.O=C(O)C(F)(F)F (stereo unspecified),95,92,0
COc1cc(C(=O)N2CCN(C(C)C)CC2)ccc1CN(C)CCCN1CCN(c2cccc(Cl)c2Cl)CC1.Cl,100,87,56
CC[C@H]1CN(Cc2ccco2)CC[C@H]1CCCc1ccnc2ccc(O)cc12,93,14,31
O=C(NC1CCC(N2CCCC(OCc3ccccc3)C2)CC1)c1cc2ccccc2[nH]1 (stereo unspecified),94,11,38
Cc1cc(Oc2ccc(-n3ccnc3)cc2)nc(N2CCN(CCCN3CCCC3)CC2)n1.O=C(O)C(F)(F)F,90,7,5
O=C(Nc1ccc(Cl)cc1)c1ccc(CN2CCCN(CC3CCCCC3)CC2)cc1.O=C(O)C(F)(F)F,92,42,48
O=C(Nc1ccc2c(c1)CCCN2S(=O)(=O)c1cccs1)c1cc([N+](=O)[O-])ccc1Cl,93,95,29
Cc1ccc(Cc2c(N)nc3nc(N)nc(N)c3c2C)cc1.Cl,95,8,59
Cn1c(NCc2cc(F)cc3c2OCOC3)nc2cc(Nc3ccnc(Nc4cccc(CS(C)(=O)=O)c4)n3)ccc21,100,100,0
CCCCc1ccc(C(=O)Nc2ccc3nc(N4CCN(C)CC4)cc(C)c3c2)cc1,90,21,44
CCCCCCN1CCC(NCc2cccc(C#N)c2)CC1.O=C(O)C(F)(F)F,97,9,5
O=C(Nc1ccc(OC2CCN(Cc3ccc(F)cc3)CC2)c(Cl)c1)c1ccc(F)cc1.O=C(O)C(F)(F)F,97,95,37
Nc1cccc(CNCc2cccc(-c3ccc(-c4nc5ccccc5[nH]4)s3)c2)c1.O=C(O)C(F)(F)F,100,90,8
CCCN(Cc1nnc(-c2cccs2)o1)C(=O)CSc1nnnn1-c1cc(C)cc(C)c1,92,71,2
NC1CCN(Cc2ccc(-c3ccc(-c4nc5ccccc5[nH]4)cc3)cc2)C1.O=C(O)C(F)(F)F (stereo unspecified),100,100,34
Cc1cc(O)c(CN2CCN(Cc3cccs3)CC2)cc1C(C)C,98,97,7
CN1CCCc2ccc(NC(=O)C=Cc3ccc(-c4ccc(F)cc4F)o3)cc2C1.O=C(O)C(F)(F)F,98,20,8
COc1ccc(C(=O)N2CCN(c3ccc([N+](=O)[O-])c(NC4CC4)c3)CC2)cc1Br,99,68,6
